# Measured values: the supplement of paper PMC8728848
# Only a selection was taken, and the strongest signals are over-represented in it overall.
# B1: Thrombomodulin Lectin (Mus musculus) (protein)
# chain: LSALAKLQPTGSQCVEHECFALFQGPATFLDASQACQRLQGHLMTVRSSVAADVISLLLSQSSMDLGPWIGLQLPQGCDDPVHLGPLRGFQWVTGDNHTSYSRWARPNDQTAPLCGPLCVTVSTATEAAPGEPAWEEKPCETETQGFLCEFYFTASCRVDPIPVREDTKEEEGAGEPPVSPTPGSPTGPPSARPVLDEPRVPITQNPCPPLKECPPCAAPDLEGGPSVFIFPPKIKDVLMISLSPMVTCVVVDVSEDDPDVQISWFVNNVEVHTAQTQTHREDYNSTLRVVSALPIQHQDWMSGKAFACAVNNRALPSPIEKTISKPRGPVRAPQVYVLPPPAEEMTKKEFSLTCMITGFLPAEIAVDWTSNGRTEQNYKNTATVLDSDGSYFMYSKLRVQKSTWERGSLFACSVVHEGLHNHLTTKTISRSLGK
# Legend:
# Assay in all cases: glycan array binding signal (z-score within array); higher = stronger binding
# Conditions in all cases: glycan notation: IUPAC condensed, linker removed
# [1] = molecular target: Fuc(a1-2)Gal(b1-4)GlcNAc(b1-2)Man(a1-3)[Fuc(a1-2)Gal(b1-4)GlcNAc(b1-2)Man(a1-6)]Man(b1-4)GlcNAc(b1-4)GlcNAc
# Procedure, shortened: (§1)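 Glycan array data were curated from 3228 arrays in the Consortium for Functional Glycomics database and kept only where the protein sequence was available. Glycan names were converted to IUPAC-condensed notation, and columns mapping to the same glycan were averaged. The binding signal is a within-array Z-score, averaged across arrays of the same protein sequence at different concentrations or buffers and across linkers. Negative Z-scores can be read as non-binding.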
# [2] = molecular target: Fuc(a1-2)Gal(b1-4)GlcNAc(b1-6)GalNAc
# Procedure, shortened: as §1
# [3] = molecular target: Fuc(a1-2)Gal6S(b1-4)Glc
# Procedure, shortened: as §1
# [4] = molecular target: Fuc(a1-2)Gal6S(b1-4)Glc6S
# Procedure, shortened: as §1
# [5] = molecular target: Fuc(a1-2)[Gal(a1-3)]Gal(b1-4)GlcNAc(b1-2)Man(a1-3)[Fuc(a1-2)[Gal(a1-3)]Gal(b1-4)GlcNAc(b1-2)Man(a1-6)]Man(b1-4)GlcNAc(b1-4)GlcNAc
# Procedure, shortened: as §1
# [6] = molecular target: Fuc(a1-2)[Gal(a1-3)]Gal(b1-4)GlcNAc(b1-3)[Fuc(a1-2)[Gal(a1-3)]Gal(b1-4)GlcNAc(b1-6)]GalNAc
# Procedure, shortened: as §1
# [7] = molecular target: Fuc(a1-2)[Gal(a1-3)]Gal(b1-4)GlcNAc(b1-6)GalNAc
# Procedure, shortened: as §1
# [8] = molecular target: Fuc(a1-2)[Gal(a1-4)]Gal(b1-4)GlcNAc
# Procedure, shortened: as §1
# [9] = molecular target: Fuc(a1-2)[GalNAc(a1-3)]Gal
# Procedure, shortened: as §1
# [10] = molecular target: Fuc(a1-2)[GalNAc(a1-3)]Gal(b1-4)Glc
# Procedure, shortened: as §1
# [11] = molecular target: Fuc(a1-3)[Gal3S(b1-4)]GlcNAc
# Procedure, shortened: as §1
# [12] = molecular target: Fuc(a1-3)[GalNAc(b1-4)]GlcNAc
# Procedure, shortened: as §1
# [13] = molecular target: Gal(a1-3)Gal(b1-4)Glc
# Procedure, shortened: as §1
# [14] = molecular target: Gal(a1-3)GalNAc
# Procedure, shortened: as §1
# [15] = molecular target: Gal(a1-4)Gal(b1-4)GlcNAc(b1-3)Gal(b1-4)Glc
# Procedure, shortened: as §1
# [16] = molecular target: Gal(b1-3)Gal
# Procedure, shortened: as §1
# [17] = molecular target: Gal(b1-3)[Fuc(a1-4)]GlcNAc(b1-6)GalNAc
# Procedure, shortened: as §1
# [18] = molecular target: Gal(b1-4)GlcNAc(b1-2)Man(a1-3)[Gal(b1-4)GlcNAc(b1-2)Man(a1-6)][Gal(b1-4)GlcNAc(b1-4)]Man(b1-4)GlcNAc(b1-4)[Fuc(a1-6)]GlcNAc
# Procedure, shortened: as §1
# [19] = molecular target: Gal(b1-4)GlcNAc(b1-2)[Gal(b1-4)GlcNAc(b1-4)]Man(a1-3)[Gal(b1-4)GlcNAc(b1-2)Man(a1-6)]Man(b1-4)GlcNAc(b1-4)GlcNAc
# Procedure, shortened: as §1
# [20] = molecular target: Gal(b1-4)GlcNAc(b1-3)Gal(b1-4)GlcNAc(b1-2)Man(a1-3)[Gal(b1-4)GlcNAc(b1-3)Gal(b1-4)GlcNAc(b1-2)Man(a1-6)]Man(b1-4)GlcNAc(b1-4)[Fuc(a1-6)]GlcNAc
# Procedure, shortened: as §1
# [21] = molecular target: Gal(b1-4)GlcNAc6P
# Procedure, shortened: as §1
# [22] = molecular target: Gal6S(b1-4)Glc
# Procedure, shortened: as §1
# [23] = molecular target: GalNAc(b1-4)GlcNAc6S
# Procedure, shortened: as §1
# [24] = molecular target: GlcA(b1-6)Gal
# Procedure, shortened: as §1
# [25] = molecular target: GlcNAc(a1-3)Gal(b1-4)GlcNAc
# Procedure, shortened: as §1
# [26] = molecular target: GlcNAc(a1-4)Gal(b1-4)GlcNAc(b1-3)Gal(b1-4)[Fuc(a1-3)]GlcNAc(b1-3)Gal(b1-4)[Fuc(a1-3)]GlcNAc
# Procedure, shortened: as §1
# [27] = molecular target: GlcNAc(a1-6)Gal(b1-4)GlcNAc
# Procedure, shortened: as §1
# [28] = molecular target: GlcNAc(b1-2)Man(a1-3)[GlcNAc(b1-2)Man(a1-6)]Man(b1-4)GlcNAc(b1-4)[Fuc(a1-6)]GlcNAc
# Procedure, shortened: as §1
# [29] = molecular target: GlcNAc(b1-3)Gal(b1-4)GlcNAc(b1-3)Gal(b1-4)GlcNAc
# Procedure, shortened: as §1
# [30] = molecular target: GlcNAc(b1-3)Gal(b1-4)GlcNAc(b1-3)Gal(b1-4)GlcNAc(b1-2)[GlcNAc(b1-3)Gal(b1-4)GlcNAc(b1-3)Gal(b1-4)GlcNAc(b1-6)]Man(a1-6)[GlcNAc(b1-3)Gal(b1-4)GlcNAc(b1-3)Gal(b1-4)GlcNAc(b1-2)Man(a1-3)]Man(b1-4)GlcNAc(b1-4)[Fuc(a1-6)]GlcNAc
# Procedure, shortened: as §1
# [31] = molecular target: GlcNAc(b1-3)Gal(b1-4)GlcNAc(b1-3)Gal(b1-4)GlcNAc(b1-3)Gal(b1-4)GlcNAc(b1-3)Gal(b1-4)GlcNAc(b1-2)Man(a1-3)[GlcNAc(b1-3)Gal(b1-4)GlcNAc(b1-3)Gal(b1-4)GlcNAc(b1-3)Gal(b1-4)GlcNAc(b1-3)Gal(b1-4)GlcNAc(b1-2)Man(a1-6)]Man(b1-4)GlcNAc(b1-4)GlcNAc
# Procedure, shortened: as §1
# [32] = molecular target: GlcNAc(b1-4)GlcNAc(b1-4)GlcNAc(b1-4)GlcNAc(b1-4)GlcNAc
# Procedure, shortened: as §1
# [33] = molecular target: GlcNAc(b1-4)GlcNAc(b1-4)GlcNAc(b1-4)GlcNAc(b1-4)GlcNAc(b1-4)GlcNAc
# Procedure, shortened: as §1
# [34] = molecular target: GlcNAc6S(b1-3)Gal(b1-4)GlcNAc
# Procedure, shortened: as §1
# [35] = molecular target: Man(a1-2)Man(a1-2)Man(a1-3)Man
# Procedure, shortened: as §1
# [36] = molecular target: Neu5Ac(a2-3)Gal(b1-3)GlcNAc(b1-2)[Neu5Ac(a2-3)Gal(b1-3)GlcNAc(b1-4)]Man(a1-6)[Neu5Ac(a2-3)Gal(b1-3)GlcNAc(b1-2)Man(a1-3)]Man(b1-4)GlcNAc(b1-4)GlcNAc
# Procedure, shortened: as §1
# [37] = molecular target: Neu5Ac(a2-3)Gal(b1-3)GlcNAc(b1-3)Gal(b1-3)GlcNAc
# Procedure, shortened: as §1
# [38] = molecular target: Neu5Ac(a2-3)Gal(b1-4)GlcNAc(b1-2)Man
# Procedure, shortened: as §1
# [39] = molecular target: Neu5Ac(a2-3)[GalNAc(b1-4)]Gal(b1-4)GlcNAc(b1-3)GalNAc
# Procedure, shortened: as §1
# [40] = molecular target: Neu5Ac(a2-6)Gal(b1-4)GlcNAc(b1-2)Man(a1-3)[Man(a1-6)]Man(b1-4)GlcNAc(b1-4)GlcNAc
# Procedure, shortened: as §1
# [41] = molecular target: Neu5Ac(a2-6)Gal(b1-4)GlcNAc(b1-2)Man(a1-3)[Neu5Ac(a2-3)Gal(b1-4)GlcNAc(b1-2)Man(a1-6)]Man(b1-4)GlcNAc(b1-4)GlcNAc
# Procedure, shortened: as §1
# [42] = molecular target: Neu5Ac(a2-6)Gal(b1-4)GlcNAc(b1-2)[Neu5Ac(a2-6)Gal(b1-4)GlcNAc(b1-6)]Man(a1-6)[Neu5Ac(a2-6)Gal(b1-4)GlcNAc(b1-2)Man(a1-3)][GlcNAc(b1-4)]Man(b1-4)GlcNAc(b1-4)GlcNAc
# Procedure, shortened: as §1
# [43] = molecular target: Neu5Ac(a2-6)GalNAc(b1-4)GlcNAc
# Procedure, shortened: as §1
# [44] = molecular target: Neu5Ac(a2-8)Neu5Ac(a2-3)Gal(b1-3)GalNAc(b1-4)[Neu5Ac(a2-3)]Gal(b1-4)Glc
# Procedure, shortened: as §1
# [45] = molecular target: Neu5Ac(a2-8)Neu5Ac(a2-3)Gal(b1-3)GalNAc(b1-4)[Neu5Ac(a2-8)Neu5Ac(a2-3)]Gal(b1-4)Glc
# Procedure, shortened: as §1
# [46] = molecular target: Neu5Ac(a2-8)Neu5Ac(a2-3)[Gal(b1-3)GalNAc(b1-4)]Gal(b1-4)Glc
# Procedure, shortened: as §1
# [47] = molecular target: Neu5Ac(a2-8)Neu5Ac(a2-8)Neu5Ac(a2-3)Gal(b1-4)Glc
# Procedure, shortened: as §1
# [48] = molecular target: Neu5Ac(b2-6)GalNAc
# Procedure, shortened: as §1
# [49] = molecular target: Neu5Gc(a2-3)Gal(b1-3)GlcNAc
# Procedure, shortened: as §1
binder,measurement,setting,value
B1,glycan array binding signal (z-score),[1],0.621
same,glycan array binding signal (z-score),[2],2.73
same,glycan array binding signal (z-score),[3],2.72
same,glycan array binding signal (z-score),[4],0.784
same,glycan array binding signal (z-score),[5],2.81
same,glycan array binding signal (z-score),[6],2.22
same,glycan array binding signal (z-score),[7],0.082
same,glycan array binding signal (z-score),[8],0.651
same,glycan array binding signal (z-score),[9],0.693
same,glycan array binding signal (z-score),[10],-0.508
same,glycan array binding signal (z-score),[11],-0.275
same,glycan array binding signal (z-score),[12],0.174
same,glycan array binding signal (z-score),[13],0.642
same,glycan array binding signal (z-score),[14],-0.598
same,glycan array binding signal (z-score),[15],0.021
same,glycan array binding signal (z-score),[16],2.2
same,glycan array binding signal (z-score),[17],-0.03
same,glycan array binding signal (z-score),[18],0.267
same,glycan array binding signal (z-score),[19],2.75
same,glycan array binding signal (z-score),[20],1.18
same,glycan array binding signal (z-score),[21],2.7
same,glycan array binding signal (z-score),[22],-1.09
same,glycan array binding signal (z-score),[23],0.18
same,glycan array binding signal (z-score),[24],1.32
same,glycan array binding signal (z-score),[25],-1.21
same,glycan array binding signal (z-score),[26],0.73
same,glycan array binding signal (z-score),[27],1.09
same,glycan array binding signal (z-score),[28],-0.281
same,glycan array binding signal (z-score),[29],-0.268
same,glycan array binding signal (z-score),[30],2.07
same,glycan array binding signal (z-score),[31],0.151
same,glycan array binding signal (z-score),[32],-1.3
same,glycan array binding signal (z-score),[33],1.17
same,glycan array binding signal (z-score),[34],0.319
same,glycan array binding signal (z-score),[35],-0.544
same,glycan array binding signal (z-score),[36],0.153
same,glycan array binding signal (z-score),[37],-1.59
same,glycan array binding signal (z-score),[38],-1.13
same,glycan array binding signal (z-score),[39],2.15
same,glycan array binding signal (z-score),[40],2.04
same,glycan array binding signal (z-score),[41],-0.553
same,glycan array binding signal (z-score),[42],0.307
same,glycan array binding signal (z-score),[43],-1.18
same,glycan array binding signal (z-score),[44],1.68
same,glycan array binding signal (z-score),[45],-0.913
same,glycan array binding signal (z-score),[46],0.046
same,glycan array binding signal (z-score),[47],3.06
same,glycan array binding signal (z-score),[48],1.37
same,glycan array binding signal (z-score),[49],-0.635
